Experimental data reported in ChEMBL document CHEMBL3988442, “University of Dundee, Small-Polar-MMV Screening Library” (2021).
For some of these results: Results with a measured potency or affinity are listed apart.

Experiments:
Set-up in all cases: scale not given: direction of the effect not stated beside the values
[1] = molecular target: Protein translocase subunit SecA (Escherichia coli (strain K12)) (UniProt P10408); experiment: Assay to Identify E. coli SecA ATPase Inhibitors; type: functional; conditions: 30 µM
Chain of Protein translocase subunit SecA (Escherichia coli (strain K12)) (P10408 whole entry): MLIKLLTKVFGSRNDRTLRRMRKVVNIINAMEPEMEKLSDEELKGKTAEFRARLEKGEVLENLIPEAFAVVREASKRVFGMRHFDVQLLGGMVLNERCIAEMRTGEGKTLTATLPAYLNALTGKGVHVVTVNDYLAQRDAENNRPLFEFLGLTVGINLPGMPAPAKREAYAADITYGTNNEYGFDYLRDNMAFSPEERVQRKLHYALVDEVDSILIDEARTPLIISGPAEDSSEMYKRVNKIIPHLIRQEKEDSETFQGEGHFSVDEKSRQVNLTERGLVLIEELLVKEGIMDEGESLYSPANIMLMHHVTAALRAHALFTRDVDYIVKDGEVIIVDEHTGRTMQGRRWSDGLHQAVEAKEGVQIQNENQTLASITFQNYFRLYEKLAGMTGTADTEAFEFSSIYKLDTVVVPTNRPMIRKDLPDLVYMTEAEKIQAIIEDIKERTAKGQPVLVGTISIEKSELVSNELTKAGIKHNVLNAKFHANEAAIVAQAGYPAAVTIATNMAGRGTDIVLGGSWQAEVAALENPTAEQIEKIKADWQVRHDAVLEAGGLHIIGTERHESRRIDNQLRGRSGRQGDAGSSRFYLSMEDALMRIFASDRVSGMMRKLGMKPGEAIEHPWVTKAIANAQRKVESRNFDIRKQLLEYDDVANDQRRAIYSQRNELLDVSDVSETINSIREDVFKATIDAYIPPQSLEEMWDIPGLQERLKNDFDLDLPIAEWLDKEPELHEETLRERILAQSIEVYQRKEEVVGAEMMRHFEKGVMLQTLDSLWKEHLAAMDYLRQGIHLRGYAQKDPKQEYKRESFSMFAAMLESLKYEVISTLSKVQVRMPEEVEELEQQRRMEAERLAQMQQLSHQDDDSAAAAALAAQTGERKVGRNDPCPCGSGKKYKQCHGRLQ

[2] = molecular target: T1, Ubiquitin-activating enzyme e1, putative (Leishmania donovani (strain BPK282A1)) (UniProt E9BSI1); experiment: Leishmania donovani Ubiquitin Activating Enzyme (LdE1); type: functional; conditions: 30 µM
T1 sequence (whole entry): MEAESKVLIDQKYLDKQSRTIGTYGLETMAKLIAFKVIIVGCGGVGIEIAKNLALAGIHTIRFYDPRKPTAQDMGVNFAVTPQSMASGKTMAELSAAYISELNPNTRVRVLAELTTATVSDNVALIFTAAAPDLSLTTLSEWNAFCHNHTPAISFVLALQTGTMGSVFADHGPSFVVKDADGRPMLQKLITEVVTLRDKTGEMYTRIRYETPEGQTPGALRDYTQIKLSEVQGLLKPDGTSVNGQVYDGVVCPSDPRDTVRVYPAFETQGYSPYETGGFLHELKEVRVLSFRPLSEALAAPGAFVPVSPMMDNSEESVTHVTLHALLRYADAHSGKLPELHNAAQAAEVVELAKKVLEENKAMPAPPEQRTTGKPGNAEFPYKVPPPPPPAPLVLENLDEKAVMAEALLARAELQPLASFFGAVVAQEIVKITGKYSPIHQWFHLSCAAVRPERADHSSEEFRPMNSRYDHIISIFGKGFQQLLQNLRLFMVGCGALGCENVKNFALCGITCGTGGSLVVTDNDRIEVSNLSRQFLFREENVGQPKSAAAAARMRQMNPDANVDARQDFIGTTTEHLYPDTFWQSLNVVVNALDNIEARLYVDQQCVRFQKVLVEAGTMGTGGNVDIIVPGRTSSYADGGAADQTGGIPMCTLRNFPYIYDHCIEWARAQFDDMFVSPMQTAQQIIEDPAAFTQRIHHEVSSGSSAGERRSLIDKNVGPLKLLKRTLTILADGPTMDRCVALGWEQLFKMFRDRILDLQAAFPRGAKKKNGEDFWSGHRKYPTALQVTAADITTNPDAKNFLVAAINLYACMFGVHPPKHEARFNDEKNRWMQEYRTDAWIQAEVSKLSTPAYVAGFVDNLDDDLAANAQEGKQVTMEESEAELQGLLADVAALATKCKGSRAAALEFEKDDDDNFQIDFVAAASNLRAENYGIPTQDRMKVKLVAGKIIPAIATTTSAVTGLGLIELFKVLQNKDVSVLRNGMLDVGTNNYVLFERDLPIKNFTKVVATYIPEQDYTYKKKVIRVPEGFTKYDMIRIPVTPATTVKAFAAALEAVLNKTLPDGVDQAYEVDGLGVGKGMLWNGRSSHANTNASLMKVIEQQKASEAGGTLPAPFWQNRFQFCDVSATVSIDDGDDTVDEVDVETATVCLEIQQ

[3] = molecular target: AMP-activated protein kinase, AMPK (Homo sapiens) (UniProt P54646+O43741+P54619+Q9UGJ0+Q9Y478+Q13131+Q9UGI9); experiment: AMP-dependent Kinase enzyme assay. An in vitro enzyme assay that detects ADP turnover that is directly proportional to AMPK activity. This uses naive AMPK that is activated during the assay with MK-8722; type: functional; conditions: 30 µM
[4] = molecular target: Sialic acid-binding Ig-like lectin 9 (Homo sapiens) (UniProt Q9Y336); experiment: Hs-Siglec9 ALPHAscreen SOP 20170721; conditions: 10 µM
Chain of Sialic acid-binding Ig-like lectin 9 (Homo sapiens) (Q9Y336 whole entry): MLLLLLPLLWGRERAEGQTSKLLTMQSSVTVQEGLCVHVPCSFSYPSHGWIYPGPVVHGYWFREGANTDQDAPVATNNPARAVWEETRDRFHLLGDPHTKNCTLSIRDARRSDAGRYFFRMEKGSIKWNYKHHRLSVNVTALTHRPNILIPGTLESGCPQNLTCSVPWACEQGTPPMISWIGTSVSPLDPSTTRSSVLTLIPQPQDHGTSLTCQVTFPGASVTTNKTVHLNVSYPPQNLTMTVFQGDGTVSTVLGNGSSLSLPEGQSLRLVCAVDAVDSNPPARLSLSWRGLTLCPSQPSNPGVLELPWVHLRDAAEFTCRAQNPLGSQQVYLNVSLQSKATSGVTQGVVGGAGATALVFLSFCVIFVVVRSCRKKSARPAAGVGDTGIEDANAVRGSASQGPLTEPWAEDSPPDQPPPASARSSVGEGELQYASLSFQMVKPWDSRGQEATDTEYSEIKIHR

Trypanosoma cruzi = experiment: Trypanosoma cruzi phosphomannomutase and mannose-1-phosphate guanylyltransferase assay; type: functional; conditions: 10 µM
[5] = molecular target: T2, Arginase-2, mitochondrial (Homo sapiens) (UniProt P78540); experiment: in vitro enzyme assay to detect the production of urea directly proportional to the activity of Arginase II; type: functional; conditions: 33.3 µM; also: in the data most compounds retested in dose-response had high values
T2 sequence (whole entry): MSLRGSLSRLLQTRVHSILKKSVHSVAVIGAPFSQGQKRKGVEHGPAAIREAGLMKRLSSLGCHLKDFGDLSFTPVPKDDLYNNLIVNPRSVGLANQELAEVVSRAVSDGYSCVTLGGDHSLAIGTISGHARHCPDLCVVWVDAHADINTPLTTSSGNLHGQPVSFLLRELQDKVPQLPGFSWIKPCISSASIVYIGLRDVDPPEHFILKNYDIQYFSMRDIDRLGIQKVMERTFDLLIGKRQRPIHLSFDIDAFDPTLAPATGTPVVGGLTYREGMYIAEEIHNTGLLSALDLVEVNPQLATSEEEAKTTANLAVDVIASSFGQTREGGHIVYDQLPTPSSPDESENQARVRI

[6] = molecular target: T3, Proteasome subunit beta (Trypanosoma cruzi) (UniProt O96673); experiment: Trypanosoma cruzi proteasome chymotrypsin-like activity (TcProtChymo) assay.; also: in the data most compounds retested in dose-response had high values; type: functional; conditions: 9.37 µM
T3 sequence (whole entry): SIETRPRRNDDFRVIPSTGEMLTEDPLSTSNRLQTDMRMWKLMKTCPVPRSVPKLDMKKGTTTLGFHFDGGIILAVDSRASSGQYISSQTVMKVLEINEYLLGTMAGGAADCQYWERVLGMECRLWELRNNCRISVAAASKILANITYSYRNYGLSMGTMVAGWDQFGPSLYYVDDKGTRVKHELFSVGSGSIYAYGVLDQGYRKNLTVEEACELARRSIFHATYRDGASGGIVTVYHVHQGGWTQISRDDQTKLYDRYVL

Homo sapiens = organism: Homo sapiens; experiment: To identify inhibition of the IFN signalling (Jak-Stat) pathway via expression of an eGFP reporter gene under the control of an IFN-stimulated response element (ISRE) containing MxA promoter.; type: functional; conditions: 30 µM
[7] = molecular target: T4, Tyrosyl-tRNA synthetase, putative (Trypanosoma cruzi (strain CL Brener)) (UniProt Q4DSP6); experiment: Trypanosoma cruzi tyrosyl tRNA synthetase (TcYRS) _High Tyrosine SOP; type: functional; conditions: 30 µM; also: in the data most compounds retested in dose-response had high values
T4 sequence (whole entry): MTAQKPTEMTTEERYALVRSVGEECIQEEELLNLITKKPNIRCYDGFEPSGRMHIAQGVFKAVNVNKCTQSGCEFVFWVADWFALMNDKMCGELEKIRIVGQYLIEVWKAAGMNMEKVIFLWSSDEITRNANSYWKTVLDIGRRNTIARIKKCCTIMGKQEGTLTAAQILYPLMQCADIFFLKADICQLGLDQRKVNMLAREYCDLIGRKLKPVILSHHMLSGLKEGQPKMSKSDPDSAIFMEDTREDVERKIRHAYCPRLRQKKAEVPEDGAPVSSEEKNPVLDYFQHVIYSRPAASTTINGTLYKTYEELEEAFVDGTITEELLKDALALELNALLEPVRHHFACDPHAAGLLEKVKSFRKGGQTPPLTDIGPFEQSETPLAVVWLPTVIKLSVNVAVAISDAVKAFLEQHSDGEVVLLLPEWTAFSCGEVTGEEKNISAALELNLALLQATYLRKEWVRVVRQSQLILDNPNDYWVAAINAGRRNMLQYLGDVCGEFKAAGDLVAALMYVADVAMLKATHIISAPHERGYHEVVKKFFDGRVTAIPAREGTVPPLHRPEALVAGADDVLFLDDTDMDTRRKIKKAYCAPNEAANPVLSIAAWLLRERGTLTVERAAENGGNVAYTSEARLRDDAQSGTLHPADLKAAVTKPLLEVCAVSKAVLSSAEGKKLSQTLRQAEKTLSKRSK

[8] = molecular target: T4, Tyrosyl-tRNA synthetase, putative (Trypanosoma cruzi (strain CL Brener)); experiment: Trypanosoma cruzi tyrosyl tRNA synthetase (TcYRS) SOP; type: functional; conditions: 30 µM
[9] = molecular target: Chromo domain-containing protein 1 (Saccharomyces cerevisiae (strain ATCC 204508 / S288c) (Baker's yeast)) (UniProt P32657); experiment: ScCHD-1 Enzyme Inhibition Assay; type: functional; conditions: 30 µM; also: in the data most compounds retested in dose-response had high values
Chain of Chromo domain-containing protein 1 (Saccharomyces cerevisiae (strain ATCC 204508 / S288c) (Baker's yeast)) (P32657 whole entry, the tested form may be a part): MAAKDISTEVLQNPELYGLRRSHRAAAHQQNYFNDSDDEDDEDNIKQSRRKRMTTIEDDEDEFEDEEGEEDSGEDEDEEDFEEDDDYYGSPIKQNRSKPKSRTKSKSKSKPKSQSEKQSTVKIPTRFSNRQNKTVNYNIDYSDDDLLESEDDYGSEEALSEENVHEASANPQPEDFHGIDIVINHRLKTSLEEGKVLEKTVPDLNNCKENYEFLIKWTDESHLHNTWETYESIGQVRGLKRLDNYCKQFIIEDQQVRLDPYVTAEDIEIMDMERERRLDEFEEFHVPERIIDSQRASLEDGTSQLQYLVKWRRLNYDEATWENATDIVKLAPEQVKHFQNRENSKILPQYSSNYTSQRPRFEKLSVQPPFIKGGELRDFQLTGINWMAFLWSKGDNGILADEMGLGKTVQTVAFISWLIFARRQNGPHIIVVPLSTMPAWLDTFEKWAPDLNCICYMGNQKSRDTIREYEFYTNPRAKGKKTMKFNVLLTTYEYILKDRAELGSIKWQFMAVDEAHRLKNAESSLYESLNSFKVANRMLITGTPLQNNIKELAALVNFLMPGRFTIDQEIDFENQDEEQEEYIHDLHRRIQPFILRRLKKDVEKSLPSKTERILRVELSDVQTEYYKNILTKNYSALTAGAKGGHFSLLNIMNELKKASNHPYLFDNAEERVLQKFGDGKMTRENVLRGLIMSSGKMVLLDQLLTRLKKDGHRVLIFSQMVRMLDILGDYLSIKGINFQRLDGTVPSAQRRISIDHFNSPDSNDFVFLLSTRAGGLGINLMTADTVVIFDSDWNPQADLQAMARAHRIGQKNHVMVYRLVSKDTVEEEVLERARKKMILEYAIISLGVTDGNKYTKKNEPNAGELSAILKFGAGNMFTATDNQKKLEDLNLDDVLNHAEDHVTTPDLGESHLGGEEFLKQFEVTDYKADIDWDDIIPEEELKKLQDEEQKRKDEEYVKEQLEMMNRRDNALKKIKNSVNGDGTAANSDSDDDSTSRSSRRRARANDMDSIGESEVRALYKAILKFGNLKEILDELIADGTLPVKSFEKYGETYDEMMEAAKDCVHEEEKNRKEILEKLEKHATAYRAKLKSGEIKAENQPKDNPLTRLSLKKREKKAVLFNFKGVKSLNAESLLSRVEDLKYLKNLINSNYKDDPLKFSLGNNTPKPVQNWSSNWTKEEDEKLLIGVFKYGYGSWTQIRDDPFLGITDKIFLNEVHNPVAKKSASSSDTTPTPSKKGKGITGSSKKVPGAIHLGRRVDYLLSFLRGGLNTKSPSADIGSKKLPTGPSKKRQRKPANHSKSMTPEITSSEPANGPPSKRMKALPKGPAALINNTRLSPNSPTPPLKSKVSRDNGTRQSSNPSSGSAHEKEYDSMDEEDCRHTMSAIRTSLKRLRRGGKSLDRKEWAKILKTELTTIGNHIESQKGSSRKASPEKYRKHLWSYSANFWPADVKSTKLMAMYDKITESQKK

| SMILES | Percent Effect [1] [%] | Percent Effect [2] [%] | Percent Effect [3] [%] | Percent Effect [4] [%] | Percent Effect (Trypanosoma cruzi) [%] | Percent Effect [5] [%] | Percent Effect [6] [%] | Percent Effect (Homo sapiens) [%] | Percent Effect [7] [%] | Percent Effect [8] [%] | Percent Effect [9] [%] |
| --- | --- | --- | --- | --- | --- | --- | --- | --- | --- | --- | --- |
| CN(CC(=O)N1CCCC1Cn1cccn1)c1cnccn1 (configuration not stated) | -5.14 | 0 | 0.965 | 10.7 | -1.6 | -1.9 | -0.901 | 15.8 | -2.46 | -1.27 | -2.89 |
| CCCNC(=O)CNc1cc(C(=O)N2CCSCC2)ccc1C | -4.74 | 5.48 | -4.24 | 9.22 | 8.73 | -4.39 | 7.28 | 2.79 | 5.21 | 11.1 | -9.2 |
| O=C(c1ccc(NC2CC2)nc1)N1CCCC(n2cccn2)C1 (configuration not stated) | -6.81 | 5.26 | -1.25 | 1.67 | -4.51 | 2.3 | 3.51 | 18.5 | 0.49 | 7.32 | -0.025 |
| O=C(c1cscn1)N1C[C@H]2CCCC(OCc3cccnc3)[C@H]2C1 (some centres not stated) | -5.26 | 5.33 | -2.55 | 2.64 | -0.193 | -37.5 | 9.06 | -6.53 | 1.04 | 12.5 | -5 |
| NCC(=O)N1CCCC(c2cncc(Nc3ncccn3)n2)C1 (configuration not stated) | -3.81 | 9.46 | 17.7 | 18 | -2.57 | -3.48 | 10.3 | 5.7 | 5.38 | 11.7 | 2.63 |
| CC(C)N1CCC(Cc2cc(-c3ccccc3C(=O)O)ncn2)CC1 | -1.66 | 52.7 | 4.35 | -7.29 | -0.988 | 2.09 | 5.3 | 17.4 | 4.3 | 6.49 | -7.12 |
| CC(C(=O)N1CCCN(c2ncccc2C#N)CC1)n1ccnc1 (configuration not stated) | -2.42 | 21.1 | 0.0866 | -9.53 | 5.13 | -1.08 | 7.19 | 14 | 10.3 | 18.5 | -9.73 |
| Cc1cc(NC(=O)NCC(O)c2ccc(Cl)cc2Cl)n(C)n1 (configuration not stated) | -2.82 | -2.63 | 1.15 | 8.57 | 0.376 | -0.383 | -2.17 | -20.8 | -0.49 | -75.6 | -5.69 |
| COCCN(C)CCN1CC2(CCN(C3CCCOC3)CC2)OC1=O (configuration not stated) | -2.07 | 20.8 | -4.24 | 3.41 | 0.295 | -11 | 16.5 | 11.4 | 3.23 | 18.5 | -6.77 |
| CC1COCCN1Cc1nc(-c2cccc(Br)c2)no1 (configuration not stated) | -3.43 | 13.5 | 7.49 | 1.61 | -8.4 | 2 | 17.7 | 24.7 | 0.493 | 1.24 | -8.7 |
| CN(C)C(=O)N1CCn2nc(CNC(=O)CCC(F)(F)F)cc2C1 | 0.369 | 6.94 | -0.273 | 2.6 | 4.18 | 13.7 | 10.3 | 15 | 6.32 | 15.4 | -4.37 |
| Cc1nc(N(C)C)nc2c1COCC21CCN(C(=O)NC(C)C)C1 (configuration not stated) | -5.29 | 0 | -0.0672 | 2.32 | 2.15 | -2.08 | 4.82 | -1.11 | 0.99 | 18.3 | -4.61 |
| O=C(CN1CC(n2cccn2)C1)NCCCc1ccccc1 | 0.869 | -13.5 | 10.2 | 12.8 | 6.41 | 1.29 | -0.179 | -9.65 | 1.98 | 11 | 1.45 |
| COc1ccc(-c2noc(CN3CCOCC3C)n2)cc1OC (configuration not stated) | -2.2 | 18.9 | -11.1 | 15.8 | 0.0943 | -6.81 | 8.83 | 28.9 | 5.42 | 16.1 | -11 |
| Cc1ccc(-c2cc(N)c(=O)n(CC(=O)NCC3CCCCC3)n2)s1 | -3.51 | 9.46 | 11.8 | -4.16 | -6.13 | -2.09 | 12.3 | 9.89 | -6.45 | 3.9 | -4.23 |
| Cc1nn(C)c(C)c1CNCc1ccnc(N2CCOCC2)c1 | -6.06 | 1.27 | 2.39 | -0.497 | 2.56 | -0.645 | -1.03 | 24 | -1.04 | -2.53 | -31.5 |
| CC(NC1(CNC(=O)C(C)(C)C#N)CCOCC1)c1ccccc1 (configuration not stated) | -11.4 | 0 | -1.47 | -3.49 | -3.03 | -1.74 | 4.89 | 7 | -7.53 | -3.7 | -3.14 |
